This note sets out measurements from PubChem BioAssay (NCATS).

Structures are written as SMILES. Inconclusive results are not listed. Unmarked numbers belong to inactive results. The source made the active and inactive calls. Calls come from the whole dose curve; as a rule, active = well fitted curve in the direction sought with a large enough effect; inconclusive = small, poorly fitted or top-dose-only effect, or another doubt; inactive = no such curve, though single readings can be large; an effect the other way counts as inactive or inconclusive.

In test [1] the target is Rap guanine nucleotide exchange factor 3 (Homo sapiens) (UniProt O95398). In words: Confirmatory qHTS for antagonist of cAMP-regulated guanine nucleotide exchange factor 3 (EPAC1) (AID 1645880). Note: nearly all actives have a fitted effect of over 55% in size. Note: potency is the fitted concentration of half-maximal effect. Summed up: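 Released BODIPY-GDP fluoresces less than Rap1-bound BODIPY-GDP; the signal is followed at 480/540 nm at 5-min intervals over 30 min, after 5 min at room temperature. Reactions contain 100 nM EPAC1, 250 nM RAP1B-BODIPY-GDP and 50 uM GDP; results are normalized to ATA and DMSO.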
(Quantitative high-throughput screening tests each substance at several concentrations.)

Test [2] shares this target. Description: Confirmatory qHTS for agonist of cAMP-regulated guanine nucleotide exchange factor 3 (EPAC1) (AID 1645881).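 Note: EPAC1 catalysed release of BODIPY-GDP from Rap1B seen as fluorescence loss; 100% = effect of cAMP agonist control; nearly all actives have a fitted effect of over 75% in size.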
Test [3] has as its target Rap guanine nucleotide exchange factor 4 (Homo sapiens) (UniProt Q8WZA2). Description: Confirmatory qHTS for agonist of cAMP-regulated guanine nucleotide exchange factor 4 (EPAC2) (AID 1645884).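 Note: nucleotide exchange releases bodipy-GDP from Rap1 and this lowers its fluorescence; % is set by controls: 0 for no effect and ±100 for the full control effect; nearly all actives have a fitted effect of over 65% in size.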
For test [4] the target is unchanged. In words: Confirmatory qHTS for antagonist of cAMP-regulated guanine nucleotide exchange factor 4 (EPAC2) (AID 1645885). For activity change, negative = inhibition: % is set by controls: 0 for no effect and ±100 for the full control effect. Note: nearly all actives have a fitted effect of over 25% in size.
Test [5] has as its target Rap guanine nucleotide exchange factor 3 (Homo sapiens) (UniProt O95398). In words: Counterscreen qHTS for antagonist of cAMP-regulated guanine nucleotide exchange factor 3 (EPAC1) (AID 1645888). Note: % of control where 0% means no effect. Summed up:
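Measured: fluorescence of BODIPY-GDP bound to Rap1B, which falls as exchange proceeds. Conditions include 50 uM competing GDP, 5 and 30 min reads, and a later cAMP challenge for antagonist detection.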
In general terms: The purpose of a counterscreen is to sort out artefacts and off-target activity.

Chain of Rap guanine nucleotide exchange factor 4 (Homo sapiens) (Q8WZA2 whole entry, looked up): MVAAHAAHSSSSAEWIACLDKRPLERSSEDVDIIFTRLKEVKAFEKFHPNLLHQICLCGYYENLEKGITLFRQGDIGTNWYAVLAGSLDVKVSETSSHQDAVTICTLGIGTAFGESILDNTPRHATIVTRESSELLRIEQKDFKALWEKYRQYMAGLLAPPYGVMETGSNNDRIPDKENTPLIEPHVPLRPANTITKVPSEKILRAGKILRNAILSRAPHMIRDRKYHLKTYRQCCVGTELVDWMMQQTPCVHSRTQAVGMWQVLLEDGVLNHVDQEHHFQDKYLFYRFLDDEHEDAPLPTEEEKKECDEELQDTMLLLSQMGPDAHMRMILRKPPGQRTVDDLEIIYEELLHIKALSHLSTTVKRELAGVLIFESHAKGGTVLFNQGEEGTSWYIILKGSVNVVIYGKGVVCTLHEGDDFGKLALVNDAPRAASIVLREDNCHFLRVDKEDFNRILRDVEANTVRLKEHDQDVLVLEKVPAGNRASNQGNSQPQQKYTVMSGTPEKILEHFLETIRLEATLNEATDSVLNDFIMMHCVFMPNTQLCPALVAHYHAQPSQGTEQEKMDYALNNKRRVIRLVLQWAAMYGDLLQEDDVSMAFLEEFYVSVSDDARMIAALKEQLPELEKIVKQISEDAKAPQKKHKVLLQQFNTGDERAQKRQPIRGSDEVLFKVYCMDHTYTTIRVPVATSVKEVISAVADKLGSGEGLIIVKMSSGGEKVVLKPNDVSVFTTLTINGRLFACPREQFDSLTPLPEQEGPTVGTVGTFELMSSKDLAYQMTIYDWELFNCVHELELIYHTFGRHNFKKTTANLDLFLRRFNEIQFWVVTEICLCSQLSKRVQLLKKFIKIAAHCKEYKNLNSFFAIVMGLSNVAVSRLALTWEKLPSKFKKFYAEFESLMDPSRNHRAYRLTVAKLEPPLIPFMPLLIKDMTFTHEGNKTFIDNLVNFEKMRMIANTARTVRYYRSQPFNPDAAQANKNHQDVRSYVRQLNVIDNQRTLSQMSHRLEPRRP
Chain of Rap guanine nucleotide exchange factor 3 (Homo sapiens) (O95398 whole entry, looked up): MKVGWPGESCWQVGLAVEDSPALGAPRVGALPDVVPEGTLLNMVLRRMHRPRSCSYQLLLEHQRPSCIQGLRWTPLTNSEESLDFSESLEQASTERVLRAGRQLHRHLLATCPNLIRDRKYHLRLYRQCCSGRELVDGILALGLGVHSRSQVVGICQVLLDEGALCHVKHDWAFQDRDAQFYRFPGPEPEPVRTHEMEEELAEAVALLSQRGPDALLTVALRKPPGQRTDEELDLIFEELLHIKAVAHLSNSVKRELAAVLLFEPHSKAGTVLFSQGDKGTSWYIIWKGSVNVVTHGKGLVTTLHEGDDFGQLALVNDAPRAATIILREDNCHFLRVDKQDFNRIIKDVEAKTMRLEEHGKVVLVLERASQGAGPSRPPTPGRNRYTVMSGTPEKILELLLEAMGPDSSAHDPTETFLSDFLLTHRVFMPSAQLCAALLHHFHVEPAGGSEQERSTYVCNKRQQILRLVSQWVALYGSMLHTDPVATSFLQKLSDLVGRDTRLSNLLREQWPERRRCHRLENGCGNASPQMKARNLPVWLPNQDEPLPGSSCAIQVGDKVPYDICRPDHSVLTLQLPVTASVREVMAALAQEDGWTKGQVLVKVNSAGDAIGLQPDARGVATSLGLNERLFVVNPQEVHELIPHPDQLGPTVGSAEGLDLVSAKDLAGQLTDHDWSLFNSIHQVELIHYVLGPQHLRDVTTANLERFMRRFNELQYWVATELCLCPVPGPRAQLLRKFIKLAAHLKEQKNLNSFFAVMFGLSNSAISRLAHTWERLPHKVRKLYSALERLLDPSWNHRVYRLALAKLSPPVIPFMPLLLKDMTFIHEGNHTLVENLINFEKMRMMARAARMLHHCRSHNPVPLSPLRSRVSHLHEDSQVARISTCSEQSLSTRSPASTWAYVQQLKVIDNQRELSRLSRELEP

Take `O=C1C=C(Nc2cccnc2)c2ccccc2C1=O`: the Potency in test [1] is 67.5 µM (active). Also, the Potency entry in test [2], in test [3] and in test [5] was “inactive” throughout. The outcome in test [4] is “inactive [at 12.7 µM]”.
Consider `Cc1cccc(Cn2c(SCc3ccc(C(=O)N4CCCCCC4)cc3)nc3ccncc32)c1`, for which the Potency result in test [1], in test [2], in test [3], in test [4] and in test [5] was “inactive” each time.
In the case of `Cc1ccc(CNC(=O)COc2ccccc2-c2ccccc2)cc1`, the Potency result in test [1], in test [2] and in test [4] was “inactive” in each case. Besides, the activation in test [3] was 2.73% [at 17.1 µM, percent relative to cAMP agonist control]. Further, the activity change, negative = inhibition in test [5] was 0.587% [at 30.8 µM].
Consider `Cc1ccc(-c2cc(C(=O)Nc3ccc4c(c3)OCCO4)c3ccccc3n2)cc1`, for which the Potency entry in test [1], in test [2] and in test [4] was “inactive” each time. The activation in test [3] is 9.86% [at 17.1 µM, percent relative to cAMP agonist control]. For the same compound, in test [5], the activity change, negative = inhibition was 3.98% [at 30.8 µM].
For the compound `COc1cc(CNn2cnnc2)ccc1OCC(=O)NC(C)(C)C`, the Potency entry in test [1], in test [2], in test [3], in test [4] and in test [5] was “inactive” in each case.
Regarding `COC(=O)c1cc2sccc2n1Cc1c(C)cc(C)cc1C`, the Potency result in test [1], in test [2], in test [3], in test [4] and in test [5] was “inactive” in each case.
For the compound `COc1ccc(NC(=O)c2ccc3c(SCC(=O)O)c4c(nc3c2)CCCC4)c(OC)c1`, in test [1], the Potency is 75.7 µM (active). Besides, the Potency entry in test [2], in test [3], in test [4] and in test [5] was “inactive” throughout.
For the compound `O=C(Nc1ccccc1N1CCOCC1)c1cccc2c(Br)cccc12`, the Potency result in test [1], in test [2], in test [3], in test [4] and in test [5] was “inactive” each time.
On to `CN1OC[C@@H]2CN(S(=O)(=O)c3cc(Cl)cc(Cl)c3)[C@H](c3ccc(-c4ccc(C#N)cc4)cc3)C[C@@H]21`, for which the Potency result in test [1], in test [2], in test [3], in test [4] and in test [5] was “inactive” each time.
For `CCC(=O)N1N=C(c2cccs2)CC1c1ccc(OC)cc1` (stereo not given), the Potency result in test [1], in test [2], in test [3], in test [4] and in test [5] was “inactive” each time.
Regarding `CCOc1ccc(CCNc2ncnc3onc(-c4ccc(Cl)cc4)c23)cc1OCC`, the Potency entry in test [1], in test [2], in test [3], in test [4] and in test [5] was “inactive” in each case.
Consider `COc1ccc(C(NC(C)=O)c2cc(Cl)c3cccnc3c2O)cc1` (stereo not given), for which the Potency result in test [1], in test [2] and in test [4] was “inactive” in each case. In addition, in test [3], the activation was 3.14% [at 17.1 µM, percent relative to cAMP agonist control]. Also, the activity change, negative = inhibition in test [5] is -6.93% [at 30.8 µM].
Take `O=C1NC(=O)C(c2ccccc2)(c2ccccc2)N1S(=O)(=O)c1ccccc1`: the Potency result in test [1], in test [2], in test [3], in test [4] and in test [5] was “inactive” in each case.
In the case of `CSc1nc2c(c(C(F)(F)F)n1)CC(C)CC2` (stereo not given), the Potency entry in test [1], in test [2], in test [3], in test [4] and in test [5] was “inactive” in each case.
With `C=CCN(c1ccccc1)S(=O)(=O)c1cccc(C(=O)N2CC(C)CC(C)C2)c1` (stereo not given), the Potency result in test [1], in test [2], in test [3], in test [4] and in test [5] was “inactive” throughout.
As to `CCOC(=O)Cn1c(-c2cccs2)cc2cc(Cl)ccc21`, the Potency result in test [1], in test [2], in test [3] and in test [5] was “inactive” each time. Further, in test [4], the outcome is “inactive [at 12.7 µM]”.
In the case of `CCc1cccc2c(C(=O)COC(=O)c3nccnc3N)c[nH]c12`, the Potency entry in test [1], in test [2], in test [3], in test [4] and in test [5] was “inactive” in each case.
Regarding `O=C(c1ccccc1)N1CCN(CCc2ccccn2)CC1`, the Potency result in test [1], in test [2], in test [3] and in test [5] was “inactive” in each case. Further, the outcome in test [4] is “inactive [at 12.7 µM]”.
`Cc1ccccc1NC1=C/C(=N\S(=O)(=O)c2ccc(C(=O)O)cc2)c2ccccc2C1=O`: the Potency in test [1] is 14.1 µM (active). Further, the Potency entry in test [2] and in test [4] was “inactive” each time. In test [3], the activation was 1.42% [at 17.1 µM, percent relative to cAMP agonist control]. Moreover, the activity change, negative = inhibition in test [5] is -15% [at 30.8 µM].
As for `CCOc1cccc(C(=O)N(Cc2ccc(F)cc2)Cc2ccco2)c1`, the Potency entry in test [1], in test [2], in test [3], in test [4] and in test [5] was “inactive” in each case.
Turning to `CC1(C(=O)NS(=O)(=O)c2ccc(Cl)s2)CCN1C(=O)C1(c2ccc(Cl)cc2)CC1` (stereo not given), the Potency in test [1] was 14.1 µM (active). In addition, the Potency entry in test [2] and in test [4] was “inactive” in each case. The activation in test [3] is 0% [at 17.1 µM, percent relative to cAMP agonist control]. Moreover, in test [5], the activity change, negative = inhibition is -17.9% [at 30.8 µM].
As for `O=C(c1ccco1)N(Cc1ccc([N+](=O)[O-])cc1)c1ccc(Br)cc1`, the Potency result in test [1], in test [2] and in test [4] was “inactive” throughout. For the same compound, in test [3], the activation is -0.906% [at 17.1 µM, percent relative to cAMP agonist control]. Moreover, the activity change, negative = inhibition in test [5] is 10.5% [at 30.8 µM].
In the case of `Cc1cccc(C(=O)Nc2cccc(C(=O)OCc3cc(=O)n4c5c(sc4n3)CCCC5)c2)c1`, the Potency result in test [1], in test [2], in test [3], in test [4] and in test [5] was “inactive” in each case.
